Sampled rows, rich in hits. Any-hit rate of the full collection: about 19%.
Pf growth 48h: inhibits P. falciparum growth in the first generation, 48 h. P. falciparum luciferase growth in erythrocytes, 48 h. Potency, µM (highest dose often 28.7 µM), without a hit: top-dose activity change, negative = inhibition, actives largely listed as inhibitors. 310,000 tested, 5.9% active. AID 504832; also: potency is read from the fitted curve at half-maximal effect; % is scaled to controls: 0 for no effect and ±100 for the full control effect
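Firefly luciferase activity from engineered P. falciparum reports growth; inhibitors lower the luminescent signal. Cultures contained 2% hematocrit erythrocytes at 0.1% final parasitemia.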
Shiga toxin inh: Shiga toxin inhibition | inhibition, % at 38.7 µM | Vero cells, Shiga toxin protein synthesis inhibition reporter | 290,000 tested, 9.2% active; in the data active = inhibition mostly above about 28%, no sharp cut-off; inactive = mostly below about 43%; also: 0% is about no effect
Lassa entry inh: inhibitors of Lassa virus binding or cell entry; Lassa virus pseudotype entry inhibition, cell reporter; Potency, µM (highest dose often 37.9 µM), for the others: at the top dose activity change, negative = inhibition, most hits filed as inhibitors; 300,000 tested, 1.2% active; calls by dose curve; tested in HEK293 cells; also: potency is read from the fitted curve at half-maximal effect; % is scaled to controls: 0 for no effect and ±100 for the full control effect; nearly all actives have a fitted effect of over 50% in size
Pf growth 96h: P. falciparum growth inhibition at 96 hour, primary screen for plastid delayed-death inhibitors. AID 504834. 320,000 tested, 6.9% active. Potency, µM (doses to about 28.7 µM), for the others: top-dose activity change, negative = inhibition, hits mostly inhibitors. P. falciparum luciferase reporter growth, 96 h; also: potency is read from the fitted curve at half-maximal effect; % is scaled to controls: 0 for no effect and ±100 for the full control effect
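Parasite growth measured via integrated firefly luciferase reporter in P. falciparum. Infected erythrocytes at 2% hematocrit, 0.05% parasitemia final were treated 96 hours at 37 C under 5% CO2, and luminescence was read.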
MARV entry inh: Marburg virus entry inhibition. Marburg virus pseudotyped entry inhibition, cell reporter. Potency, µM (doses to about 37.8 µM), without a hit: at the top dose activity change, negative = inhibition, hits mostly inhibitors. 300,000 tested, 1.8% active; calls by dose curve; tested in HEK293 cells; also: potency is read from the fitted curve at half-maximal effect; % is scaled to controls: 0 for no effect and ±100 for the full control effect
Cycloheximide cs: counter-screen for Shiga toxin inhibitors: cycloheximide protein synthesis inhibition | cell reporter, cycloheximide protein synthesis inhibition counterscreen | max response, % | 300,000 tested, 12% active | AID 2314; in the data active = max response mostly above about 13%, no sharp cut-off; inactive = mostly below about 14%; also: read at 38.3 µM for the half of the compounds with a filed dose; 0% is about no effect
* = called active by the depositor; ? = inconclusive; · = no result shown; [ ] = another dose, or the depositor's remark. Unless noted, calls follow the shape of the dose curve; as a rule, active = well fitted inhibition curve with a large enough effect; inconclusive = small, poorly fitted or top-dose-only effect, or another doubt; inactive = no such curve, though single readings can be large or run the other way.

SMILES	Pf growth 48h	Shiga toxin inh	Lassa entry inh	Pf growth 96h	MARV entry inh	Cycloheximide cs
O=C(N/N=C1/CCSC1)c1cc(Br)ccc1O	-2%	21	8%	24%	-1%[14.2 µM]	5
CCC1CCc2sc(C(=O)O)cc2C1 (stereo unspecified)	6%	-13	15%	3.3µM*	6%	-3
O=C1NC(=S)N/C1=C\c1ccc(N2CCOCC2)cc1	74%	61	·	-6%	·	28*
CCOc1ccc(S(=O)(=O)N2CCOCC2)cc1NC(=O)CN1C(=O)NC(CC)(c2ccccc2)C1=O (stereo unspecified)	12µM*	-10	-8%	?	-2%	1
CC(C(=O)O)c1n[nH]c(=O)c2ccccc12 (stereo unspecified)	·	1	2%	21%	1%	8
COc1ccc(O)c(C2=Nc3ccccc3N=C(c3cccs3)C2)c1	-7%	2	8%	1%	5%	16*
COc1ncccc1C(=O)N1CCCC(C(=O)c2cccc(OC(C)C)c2)C1 (stereo unspecified)	-6%	18	?	-26%	-8%	1
Cc1ccc(/C=N/Nc2ncc(Cl)cc2Cl)s1	·	44	?	?	?	34*
Cc1ccc(/C=N/N2CCN(c3ccccc3)CC2)cc1	22%	46	12%	-3%	18%[46.1 µM]	19*
Cc1cc(C(=O)Nc2ccccn2)no1	120%	44*	15%	15%	-2%	23*
Cc1ccc(Nc2nc(-c3ccc(O)c(O)c3)cs2)nc1	?	113*	-10%	?	?	62*
CC(C)C(=O)OCc1cc(=O)n2nc(C3CCCCC3)sc2n1	·	·	-2%[46.1 µM]	·	·	·
Nc1cc(Cl)nc(N/N=C/c2ccccc2[N+](=O)[O-])n1	130%	87*	-2%	6.6µM*	-11%	47*
Cc1ccc(-n2c(C)cc(/C=C3/C(=O)NC(=O)N(C)C3=O)c2C)cc1	-20%	15	10%	13%	-1%	-3
COc1cccc(CNC(=O)c2ccc(NC(=O)N3CCCCc4ccccc43)cc2)c1OC	·	·	-8%[46.1 µM]	·	·	·
C/C(=N\Nc1nc(Cl)c(Cl)cc1Cl)c1ccc(S(=O)(=O)NCc2ccco2)cc1	7%	122*	?	-26%	?	69*
COc1ccc(NC(C)=O)cc1S(=O)(=O)NC(Cc1ccccc1)C(=O)NCc1ccccc1C (stereo unspecified)	?	10	6%[46.1 µM]	?	0%[46.1 µM]	16*
O=C(NCc1ccccc1Br)c1ccc(-n2cnc3cccnc32)cc1	·	·	13%[46.1 µM]	·	·	·
Cc1nnc(NC(=O)c2ccc(S(=O)(=O)N3CCCCC3C)cc2)o1 (stereo unspecified)	12µM*	-4	1%	?	-13%	-2
CCOc1ccc(N=C(/C(C(=O)C(=O)N2CCOCC2)=C(\O)c2ccccc2)c2ccccc2)cc1	163%	62*	15%	-24%	8%	53*
CN(Cc1ccccc1)C(=O)c1[nH]cnc1C(=O)N[C@@H](CCCCNC(=O)OC(C)(C)C)C(=O)OC(C)(C)C	?	-4	·	8.3µM*	·	-3
COc1ccc(CCN2CC(C(=O)OC(C)C(=O)Nc3cccc(Cl)c3)CC2=O)cc1OC (stereo unspecified)	2%	·	·	8%	·	·
O=C(CSc1nc2ncccc2[nH]1)c1cccc([N+](=O)[O-])c1	?	15	-10%	?	?	19*
Cc1ccc(C(=O)Nc2ncn[nH]2)cc1	27%	-15	20%	?	7%	-2
Oc1ccc(-c2nc(-c3ccc(O)c(O)c3)cs2)cc1	?	94*	?	22%	?	23
SMILES	Pf growth 48h	Shiga toxin inh	Lassa entry inh	Pf growth 96h	MARV entry inh	Cycloheximide cs
CCN(CC(=O)Nc1c(F)cccc1F)C(=O)C1CC(=O)N(CCc2ccc(OC)c(OC)c2)C1 (stereo unspecified)	-20%	·	·	-24%	·	·
COC(=O)c1ccc2oc(=O)c(S(=O)(=O)c3ccc(C)cc3)cc2c1	·	·	-17%[46.1 µM]	·	-1%[46.1 µM]	·
COc1ccccc1N(C(C)=O)C1SC(=O)N(c2ccccc2)C1=O (stereo unspecified)	-8%	-4	-1%	3%	-14%	-4
CCCCCCCCCCSc1n[nH]c(NC(C)=O)n1	-5%	-7	?	·	-31%	-1
O=C(O)CSc1nc2ccc(Br)cc2[nH]1	·	·	17%[46.1 µM]	·	6%[46.1 µM]	·
CCC/C=C(\CCC)C(NS(=O)(=O)c1cccc2cccnc12)c1ccc(C(=O)OC)cc1 (stereo unspecified)	?	-8	?	13µM*	?	-2
c1cncc(-c2csc(-c3cccnc3)n2)c1	30%	27	·	18%	·	9

Screens: PubChem BioAssay, National Center for Advancing Translational Sciences (NCATS)
